Data published in the OligoGym collection.

Biological target: CENPE
Test: pooled miR-30 sensor sort-seq; sequence = guide strand
Details: shRNA
Also: reference of the scale not given here.

Sequence | sensor-assay potency score (higher = more potent)
TTGTCTTGTATCTCTTTCCTCA | 0.236
TTTTGATTTATCTAAATCCTTT | -0.683
TTGAGTGTCTCCTCTACTCTTC | -0.033
TTTATCAATAGTTTCTTGGTGC | 0.371
TTTTGTAGCACTGATTTCCTTT | -0.158
TGTAGTATCTGAGTCAACCTTA | 0.878
TTGAGAGTCTATGTATTCCTGT | 0.505
TAACACTCTCTAACATTTGTTG | 0.0489
TATTTCACACATTTTCTCCTGA | 0.76

Biological target: CENPO
Test: as above
Details: shRNA

Sequence | sensor-assay potency score (higher = more potent)
TTATTTTTTGAAACTGAAGGAA | -0.369
TATTTTTTGAAACTGAAGGAAG | -1.18
TTGCTCATTGATCTCCACTGTT | -0.258
TTTTGCAGCTATCTCTTCCAGG | 0.117
TAAGCATTCAGGTACTCGCAGA | -0.982
TTATACAGCAATCTAGCACAGA | -0.484
TTGAAACTGAAGGAAGTCCCGA | 0.077
TAGGTTTAGAAACCTCCTCAGC | -1.26
TTTAGGTTTAGAAACCTCCTCA | 0.397
TTTCTGTATGACAAGGTCCACA | -1.24
TATTTCTCTGATGTGCTCCCAG | -0.111
TTGATCTCCACTGTTTGGTTGG | 0.162

Biological target: CEP110
Test: as above
Details: shRNA

Sequence | sensor-assay potency score (higher = more potent)
TTTCTCAATTTCTAGGACCTGT | -0.0728
TAGTCTACCACTCAACTGCTTG | -1.16
TTGCATTGCTGAAATGTCGTTA | 0.524
TTATGTTTAGACATCTGCCTTA | 0.679
TTCTTTTTCTCTAACTCTCGGA | -0.414
TTGTAGTCTACCACTCAACTGC | 0.0361
TAACAGATTATTGTCATCCTGC | 0.569
TAGTTGTATAGCTTCTTCCAGT | -0.43
TTTATGGTCTTGATAGTCCAAA | -1.01
TTTCTTTCTGTCAAGAACTGGT | -0.248
TAAACCAAAAACTTGCTCCTGA | 0.902
TTCATCTGCAATCTCAACTTGC | 0.351

Biological target: CEP55
Test: as above
Details: shRNA

Sequence | sensor-assay potency score (higher = more potent)
TAAATTGTGAACTTCTTTTTGG | -0.104
TCTTTGTGAATACAACAGCTGA | -0.875
TTAACAATTTTAGCTAAGCAGA | -1.37
TTCTTCTTGCTGCTTTAGCAGA | -1.21
TTTGTGAATACAACAGCTGATT | -0.95
TAACCCATTAGCAATAACCTGA | -0.42
TTTTCTTCGAAATTCACTCAGT | 0.403
